Results as given in the supplement of paper PMC9262897, “Low-cost anti-mycobacterial drug discovery using engineered E. coli” (Nature Communications, 2022).
Counter-ions that a name gives are not always drawn. ± gives the standard deviation of the averaged measurements.

Key:
Assay in all cases: growth (OD600 after 10 h); higher = more growth (less inhibition)
[1] = test system: E. coli TESEC Alr+ wild-type control; details: compound 0.1 mM; raw OD600 reference: median of DMSO wells 0.241, cell-free background 0.041
Protocol: (§1)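 TESEC Mtb Alr E. coli, or the Alr+ wild-type control, in 384-well plates with Prestwick library compounds at 0.1 mM and 1% DMSO, across arabinose induction levels of 1E3 to 1E7 nM. Growth is read as OD600 after 10 h at 37 °C in triplicate biological replicates.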

E. coli TESEC Mtb Alr [2] = details: compound 0.1 mM
Protocol: as §1

E. coli TESEC Mtb Asd = details: compound 0.1 mM
Protocol: (§2)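 TESEC E. coli strains in which the native enzyme is deleted and replaced by arabinose-inducible Mtb Asd, DapB, CysH or TrpD, each grown in its selective medium. Strains were screened against the Prestwick library at 0.1 mM and 1% DMSO in 384-well format at low and high arabinose induction. Growth is read as OD600 after 10 h in triplicate.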

E. coli TESEC Mtb DapB = details: compound 0.1 mM
Protocol: as §2

[3] = test system: E. coli TESEC Alr+ wild-type control; details: compound 0.1 mM; raw OD600 reference: median of DMSO wells 0.49, cell-free background 0.052
Protocol: (§3)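 TESEC Mtb Alr E. coli (ΔaraC ΔtolC ΔentC Δalr ΔdadX, arabinose-inducible Mtb Alr) or the Alr+ wild-type control strain, grown in defined M9-fructose medium without D-alanine in 96-well plates with Prestwick library compounds at 0.1 mM and 1% DMSO. Low Alr induction is 0.1 µM arabinose and high induction is 10 mM arabinose.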

E. coli TESEC Mtb Alr [4] = details: compound 0.1 mM; remark: listed apart in the source
Protocol: as §3

[5] = arabinose 1000 nM, raw OD600 reference: median of DMSO wells 0.294, cell-free background 0.041
[6] = arabinose 10000 nM, raw OD600 reference: median of DMSO wells 0.264, cell-free background 0.041
[7] = arabinose 100000 nM, raw OD600 reference: median of DMSO wells 0.201, cell-free background 0.041
[8] = arabinose 1000000 nM, raw OD600 reference: median of DMSO wells 0.193, cell-free background 0.041
[9] = arabinose 10000000 nM, raw OD600 reference: median of DMSO wells 0.146, cell-free background 0.041
[10] = arabinose induction (level): High, raw OD600 reference: median of DMSO wells 0.331, cell-free background 0.041
[11] = arabinose induction (level): Low, raw OD600 reference: median of DMSO wells 0.417, cell-free background 0.041
[12] = arabinose induction (level): High, raw OD600 reference: median of DMSO wells […], cell-free background 0.041
[13] = arabinose induction (level): Low, raw OD600 reference: median of DMSO wells 0.227, cell-free background 0.041
[14] = arabinose 100 nM, raw OD600 reference: median of DMSO wells 0.413, cell-free background 0.052
[15] = arabinose 10000000 nM, raw OD600 reference: median of DMSO wells […], cell-free background 0.052

| SMILES | growth [1] | growth (E. coli TESEC Mtb Alr [2]; [5]) | growth (E. coli TESEC Mtb Alr [2]; [6]) | growth (E. coli TESEC Mtb Alr [2]; [7]) | growth (E. coli TESEC Mtb Alr [2]; [8]) | growth (E. coli TESEC Mtb Alr [2]; [9]) | growth (E. coli TESEC Mtb Asd; [10]) | growth (E. coli TESEC Mtb Asd; [11]) | growth (E. coli TESEC Mtb DapB; [12]) | growth (E. coli TESEC Mtb DapB; [13]) | growth [3] | growth (E. coli TESEC Mtb Alr [4]; [14]) | growth (E. coli TESEC Mtb Alr [4]; [15]) |
| --- | --- | --- | --- | --- | --- | --- | --- | --- | --- | --- | --- | --- | --- |
| CC(C)OC(=O)CCC/C=C\C[C@@H]1[C@@H](CC[C@@H](O)CCc2ccccc2)[C@H](O)C[C@@H]1O [Latanoprost] | 0.0604 ± 0.0021 | 0.05 ± 0.0017 | 0.0396 ± 0.0001 | 0.0525 ± 0.00065 | 0.04007 ± 0.00012 | 0.0545 ± 0.0034 | 0.0525 ± 0.0016 | 0.05293 ± 0.00021 | 0.0594 ± 0.0031 | 0.0554 ± 0.0022 | 0.195 ± 0.059 | 0.314 ± 0.037 | 0.0658 ± 0.011 |
| O=C1NCC2(CCN(CCc3ccccc3)CC2)O1 [Fenspiride hydrochloride] | 0.248 ± 0.0052 | 0.288 ± 0.013 | 0.27 ± 0.0043 | 0.199 ± 0.0053 | 0.185 ± 0.0044 | 0.148 ± 0.0017 | 0.366 ± 0.098 | 0.45 ± 0.025 | 0.199 ± 0.011 | 0.253 ± 0.048 | 0.487 ± 0.054 | 0.415 ± 0.0097 | 0.336 ± 0.0092 |
| NCC[C@H](O)C(=O)N[C@@H]1C[C@H](N)[C@@H](O[C@H]2O[C@H](CN)[C@@H](O)[C@H](O)[C@H]2O)[C@H](O)[C@H]1O[C@H]1O[C@H](CO)[C@@H](O)[C@H](N)[C@H]1O [Amikacin hydrate] | 0.04273 ± 0.00012 | 0.0418 ± 0.00079 | 0.039 ± 0.0001 | 0.0425 ± 0.0009 | 0.03943 ± 0.00021 | 0.0506 ± 0.00051 | 0.0495 ± 0.0018 | 0.0485 ± 0.0012 | 0.0548 ± 0.0017 | 0.0518 ± 0.0032 | 0.0539 ± 0.00071 | 0.0563 ± 0.0034 | 0.0532 ± 0.0009 |
| CCCSc1ccc2[nH]c(NC(=O)OC)nc2c1 [Albendazole] | 0.246 ± 0.025 | 0.274 ± 0.021 | 0.255 ± 0.0036 | 0.211 ± 0.031 | 0.1462 ± 0.00096 | 0.137 ± 0.0025 | 0.41 ± 0.017 | 0.409 ± 0.033 | 0.205 ± 0.0098 | 0.25 ± 0.025 | 0.48 ± 0.013 | 0.428 ± 0.01 | 0.419 ± 0.054 |
| CN1CCN(c2c(F)cc3c(=O)c(C(=O)O)cn4c3c2SCC4)CC1 [Rufloxacin] | 0.04323 ± 0.00015 | 0.0429 ± 0.001 | 0.03973 ± 0.00031 | 0.04207 ± 0.00031 | 0.03957 ± 0.00025 | 0.0429 ± 0.0015 | 0.04973 ± 0.00045 | 0.0499 ± 0.0012 | 0.0507 ± 0.00094 | 0.0509 ± 0.0014 | 0.0549 ± 0.00072 | 0.0582 ± 0.0019 | 0.05197 ± 0.00051 |
| c1ccc(C2CN3CCSC3=N2)cc1 (stereo not given) [Tetramisole hydrochloride] | 0.244 ± 0.003 | 0.303 ± 0.011 | 0.259 ± 0.0099 | 0.242 ± 0.045 | 0.176 ± 0.0046 | 0.16 ± 0.0039 | 0.257 ± 0.033 | 0.358 ± 0.046 | 0.203 ± 0.02 | 0.252 ± 0.035 | 0.529 ± 0.087 | 0.408 ± 0.014 | 0.316 ± 0.015 |
| COCCc1ccc(OCC(O)CNC(C)C)cc1 (racemic) [Metoprolol-(+,-) (+)-tartrate salt] | 0.225 ± 0.0047 | 0.306 ± 0.018 | 0.266 ± 0.014 | 0.203 ± 0.013 | 0.199 ± 0.0081 | 0.141 ± 0.0035 | 0.311 ± 0.028 | 0.466 ± 0.038 | 0.214 ± 0.031 | 0.236 ± 0.0073 | 0.494 ± 0.11 | 0.399 ± 0.008 | 0.3498 ± 0.0028 |
| COc1cc2nc(N3CCN(C(=O)c4ccco4)CC3)nc(N)c2cc1OC [Prazosin hydrochloride] | 0.242 ± 0.0066 | 0.319 ± 0.019 | 0.239 ± 0.0065 | 0.185 ± 0.008 | 0.147 ± 0.015 | 0.226 ± 0.0067 | 0.263 ± 0.09 | 0.348 ± 0.091 | 0.247 ± 0.023 | 0.285 ± 0.029 | 0.498 ± 0.007 | 0.399 ± 0.013 | 0.3092 ± 0.0026 |
| C#C[C@]1(OC(C)=O)CC[C@H]2[C@@H]3CCC4=C[C@@H](OC(C)=O)CC[C@@H]4[C@H]3CC[C@@]21C [Ethynodiol diacetate] | 0.174 ± 0.0051 | 0.233 ± 0.016 | 0.215 ± 0.034 | 0.12 ± 0.0032 | 0.0855 ± 0.0055 | 0.161 ± 0.018 | 0.221 ± 0.012 | 0.358 ± 0.039 | 0.161 ± 0.0063 | 0.165 ± 0.011 | 0.4 ± 0.018 | 0.384 ± 0.012 | 0.118 ± 0.019 |
| CC(C)c1c(C(=O)Nc2ccccc2)c(-c2ccccc2)c(-c2ccc(F)cc2)n1CC[C@@H](O)C[C@@H](O)CC(=O)O [Atorvastatin] | 0.12 ± 0.0024 | 0.177 ± 0.0077 | 0.108 ± 0.0075 | 0.168 ± 0.0033 | 0.0909 ± 0.0015 | 0.136 ± 0.0052 | 0.169 ± 0.018 | 0.169 ± 0.018 | 0.171 ± 0.018 | 0.183 ± 0.031 | 0.217 ± 0.011 | 0.352 ± 0.058 | 0.175 ± 0.037 |
| CC(=O)O[C@]1(C(C)=O)CC[C@H]2[C@@H]3C=C(C)C4=CC(=O)CC[C@@H]4[C@H]3CC[C@@]21C [Nomegestrol acetate] | 0.1345 ± 0.001 | 0.127 ± 0.02 | 0.0606 ± 0.0005 | 0.124 ± 0.0062 | 0.061 ± 0.0017 | 0.0997 ± 0.0051 | 0.126 ± 0.018 | 0.104 ± 0.0027 | 0.144 ± 0.014 | 0.129 ± 0.0045 | 0.14 ± 0.0081 | 0.229 ± 0.082 | 0.0935 ± 0.015 |
| Cc1cc(C(C)(C)CC(C)(C)C)ccc1OCCOCC[N+](C)(C)Cc1ccccc1 [Methyl benzethonium chloride] | 0.0446 ± 0.0012 | 0.0483 ± 0.0025 | 0.0504 ± 0.002 | 0.0489 ± 0.00059 | 0.04487 ± 0.00031 | 0.04963 ± 0.00035 | 0.0532 ± 0.001 | 0.0608 ± 0.0092 | 0.0545 ± 0.0014 | 0.0542 ± 0.00078 | 0.0474 ± 0.00066 | 0.0556 ± 0.0023 | 0.0529 ± 0.0018 |
| CC[C@]12CCCN3CCc4c(n(c5ccccc45)C(=O)C1)[C@@H]32 [Eburnamonine (-)] | 0.182 ± 0.0061 | 0.238 ± 0.0081 | 0.257 ± 0.0031 | 0.144 ± 0.0086 | 0.124 ± 0.004 | 0.135 ± 0.0057 | 0.119 ± 0.0043 | 0.27 ± 0.095 | 0.176 ± 0.0063 | 0.176 ± 0.012 | 0.544 ± 0.059 | 0.393 ± 0.012 | 0.277 ± 0.015 |
| COC(=O)Nc1nc2cc(C(=O)c3ccccc3)ccc2[nH]1 [Mebendazole] | 0.202 ± 0.005 | 0.245 ± 0.021 | 0.269 ± 0.0042 | 0.189 ± 0.011 | 0.168 ± 0.0043 | 0.159 ± 0.0019 | 0.306 ± 0.021 | 0.398 ± 0.078 | 0.206 ± 0.017 | 0.273 ± 0.053 | 0.588 ± 0.031 | 0.413 ± 0.0078 | 0.342 ± 0.017 |
| CN(C)CCOC(c1ccccc1)c1ccccc1.Cn1c(=O)c2[nH]c(Cl)nc2n(C)c1=O [Dimenhydrinate] | 0.213 ± 0.0024 | 0.255 ± 0.012 | 0.226 ± 0.0081 | 0.174 ± 0.011 | 0.134 ± 0.01 | 0.133 ± 0.0031 | 0.261 ± 0.044 | 0.342 ± 0.12 | 0.174 ± 0.0038 | 0.197 ± 0.014 | 0.53 ± 0.059 | 0.402 ± 0.008 | 0.319 ± 0.0044 |
